Reference: PubChem BioAssay AID1159580 (chemical genetic matrix, 2015)
“And” between values parts separate entries of the source, which are not always exact repeats. Equal values may be shown once. Hit rate of the full screen: of about 5,500 compounds, about 2,000 (36%) were called active. Roughly 18% stayed inconclusive and do not appear here. Rule as the data show it: active = normalized growth mostly below about 0.91 (no sharp cut-off); inconclusive = no clear call, values can overlap the other calls; inactive = mostly above about 0.92. The list shows a part of the results.

Test: chemical genetic growth profiling, strain panel (AID 1159580);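 also: tested at 20 µM; growth read once vehicle control cultures reached saturation at 30 °C; 1 = growth at the plate median or of vehicle wells; lower values mean less growth of the strain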
Conditions: S. cerevisiae deletion strains, growth OD

Measured: normalized growth

Cc1cc(O)c(C=O)c(O)c1C(=O)O
inactive: locus YAL021C, strain ccr4, active compounds read low 0.991 | locus YAL026C, strain drs2, active compounds read low 1.01 | locus YAL030W, strain snc1, active compounds read low 0.997 | locus YBL061C, strain skt5, active compounds read low 1.01 | locus YBR009C, strain hhf1, active compounds read low 1.02 | locus YBR021W, strain FUR4, active compounds read low 1.05 | locus YBR023C, strain chs3, active compounds read low 1.01 | locus YBR171W, strain sec66, active compounds read low 1 | locus YBR229C, strain ROT2, active compounds read low 0.999 | locus YBR231C, strain swc5, active compounds read low 0.99 | locus YBR279W, strain paf1, active compounds read low 0.997 | locus YCL011C, strain gbp2, active compounds read low 1.01 | locus YCL016C, strain dcc1, active compounds read low 1.01 | locus YCL029C, strain bik1, active compounds read low 1.02 | locus YCL061C, strain MRC1, active compounds read low 1.01 | locus YCL069W, strain vba3, active compounds read low 1 | locus YCR088W, strain abp1, active compounds read low 1.01 | locus YDL005C, strain med2, active compounds read low 1.01 | locus YDL035C, strain GPR1, active compounds read low 1.03 | locus YDL040C, strain nat1, active compounds read low 1.01 | locus YDL074C, strain BRE1, active compounds read low 1.06 | locus YDL101C, strain DUN1, active compounds read low 1.03 | locus YDL185W, strain tfp1, active compounds read low 0.987 | locus YDL192W, strain arf1, active compounds read low 1.03 | locus YDR001C, strain nth1, active compounds read low 0.999 | locus YDR069C, strain doa4, active compounds read low 0.977 | locus YDR101C, strain arx1, active compounds read low 1.04 | locus YDR137W, strain rgp1, active compounds read low 1.01 | locus YDR150W, strain NUM1, active compounds read low 0.983 | locus YDR159W, strain sac3, active compounds read low 1.01 | locus YDR162C, strain NBP2, active compounds read low 1.02 | locus YDR195W, strain ref2 0.99 | locus YDR297W, strain sur2, active compounds read low 0.997 | locus YDR318W, strain mcm21, active compounds read low 1 | locus YDR334W, strain swr1, active compounds read low 0.987 | locus YDR335W, strain msn5, active compounds read low 0.991 | locus YDR388W, active compounds read low 0.997 | locus YDR392W, strain spt3, active compounds read low 0.962 | locus YDR502C, strain sam2, active compounds read low 1.03 | locus YEL003W, strain gim4, active compounds read low 0.995 | locus YEL037C, strain rad23, active compounds read low 0.993 | locus YEL061C, strain CIN8 (second series), active compounds read low 0.999 | locus YEL061C, strain CIN8, active compounds read low 1.01 | locus YER015W, strain faa2, active compounds read low 1 | locus YER016W, strain bim1, active compounds read low 1 | locus YER110C, active compounds read low 1.01 | locus YER111C, strain swi4, active compounds read low 1 | locus YER155C, strain BEM2 (second series), active compounds read low 1 | locus YER155C, strain BEM2, active compounds read low 1.01 | locus YER167W, strain BCK2, active compounds read low 1.03 | locus YFR010W, strain ubp6, active compounds read low 0.999 | locus YGL078C, strain dbp3, active compounds read low 1.01 | locus YGL086W, strain mad1, active compounds read low 1.03 | locus YGL167C, strain pmr1, active compounds read low 0.989 | locus YGL173C, strain kem1, active compounds read low 1.01 | locus YGL227W, strain vid30, active compounds read low 0.999 | locus YGL240W, strain doc1, active compounds read low 0.929 | locus YGL248W, strain PDE1, active compounds read low 1.03 | locus YGL253W, strain hxk2, active compounds read low 1 | locus YGR078C, strain PAC10, active compounds read low 1.06 | locus YGR135W, strain pre9, active compounds read low 1.02 | locus YGR252W, strain gcn5, active compounds read low 1 | locus YHR013C, strain ard1, active compounds read low 1.01 | locus YHR027C, strain rpn1, active compounds read low 0.992 | locus YHR030C, strain SLT2, active compounds read low 1 and 1.02 | locus YHR079C, strain IRE1 (second series), active compounds read low 1.01 | locus YHR079C, strain IRE1, active compounds read low 1.04 | locus YHR094C, strain hxt1, active compounds read low 1.01 | locus YHR129C, strain ARP1, active compounds read low 1.02 | locus YHR142W, strain chs7, active compounds read low 1.03 | locus YHR200W, strain rpn10, active compounds read low 1.02 | locus YIL066C, strain RNR3, active compounds read low 1.05 | locus YIL073C, strain SPO22, active compounds read low 1.12 | locus YIL125W, strain kgd1, active compounds read low 1 | locus YIR030C, strain dcg1, active compounds read low 1.02 | locus YJL092W, strain hpr5, active compounds read low 1.01 | locus YJL095W, strain BCK1 (second series), active compounds read low 1.01 | locus YJL095W, strain BCK1, active compounds read low 1.1 and 1 | locus YJL115W, strain asf1, active compounds read low 0.999 | locus YJL129C, strain trk1, active compounds read low 1.05 | locus YJL134W, strain LCB3, active compounds read low 0.993 | locus YJL154C, strain vps35, active compounds read low 0.996 | locus YJL164C, strain tpk1, active compounds read low 1.02 | locus YJL166W, strain qcr8, active compounds read low 1.01 | locus YJL168C, strain set2, active compounds read low 0.997 | locus YJL187C, strain SWE1 (second series), active compounds read low 1.05 | locus YJL187C, strain SWE1, active compounds read low 0.998 | locus YJR043C, strain POL32, active compounds read low 1.02 | locus YJR066W, strain TOR1, active compounds read low 0.93 | locus YJR075W, strain HOC1, active compounds read low 1.06 | locus YKL009W, strain mrt4, active compounds read low 1.04 | locus YKL068W, active compounds read low 0.987 | locus YKL085W, strain MDH1 (second series), active compounds read low 1 | locus YKL085W, strain MDH1, active compounds read low 1 | locus YKL160W, strain elf1, active compounds read low 1.03 | locus YKR001C, strain vps1, active compounds read low 1.03 | locus YKR026C, strain gcn3, active compounds read low 1.01 | locus YKR091W, strain srl3, active compounds read low 1.01 | locus YLL001W, strain dnm1, active compounds read low 1.02 | locus YLL026W, active compounds read low 1.01 | locus YLL041C, strain sdh2, active compounds read low 0.997 | locus YLR027C, strain aat2, active compounds read low 1.01 | locus YLR039C, strain RIC1, active compounds read low 1.09 | locus YLR058C, strain SHM2, active compounds read low 0.965 | locus YLR102C, strain apc9, active compounds read low 1.01 | locus YLR113W, strain HOG1, active compounds read low 1.07 | locus YLR221C, strain rsa3, active compounds read low 1.03 | locus YLR258W, strain gsy2, active compounds read low 1 | locus YLR262C, strain YPT6 (second series), active compounds read low 1.01 | locus YLR262C, strain YPT6, active compounds read low 1.14 | locus YLR268W, strain sec22, active compounds read low 1.04 | locus YLR320W, strain mms22, active compounds read low 1.05 | locus YLR330W, strain CHS5, active compounds read low 1 | locus YLR342W, strain FKS1 (second series), active compounds read low 1.01 | locus YLR342W, strain FKS1, active compounds read low 1.01 | locus YLR357W, strain rsc2, active compounds read low 1.02 | locus YLR370C, strain arc18, active compounds read low 1 | locus YLR371W, strain rom2, active compounds read low 1.01 | locus YLR384C, strain iki3, active compounds read low 0.999 | locus YLR418C, strain cdc73, active compounds read low 1.05 | locus YML016C, strain PPZ1, active compounds read low 1.01 | locus YML032C, strain rad52, active compounds read low 0.985 | locus YML120C, strain ndi1, active compounds read low 1.01 | locus YML124C, strain tub3, active compounds read low 1.01 | locus YMR058W, strain fet3, active compounds read low 0.987 | locus YMR078C, strain ctf18, active compounds read low 0.999 | locus YMR125W, strain sto1, active compounds read low 1.01 | locus YMR129W, active compounds read low 1 | locus YMR205C, strain PFK2, active compounds read low 1.05 | locus YMR223W, strain ubp8, active compounds read low 1.02 | locus YMR231W, strain pep5, active compounds read low 0.989 | locus YMR263W, strain SAP30, active compounds read low 1.06 | locus YMR307W, strain GAS1, active compounds read low 1.08 | locus YNL067W, strain RPL9B, active compounds read low 1.05 | locus YNL071W, strain lat1, active compounds read low 1.01 | locus YNL183C, strain NPR1, active compounds read low 0.946 | locus YNL209W, strain ssb2, active compounds read low 0.992 | locus YNL233W, strain BNI4, active compounds read low 1.09 | locus YNL248C, strain rpa49, active compounds read low 1.01 | locus YNL250W, strain rad50, active compounds read low 0.986 | locus YNL271C, strain bni1, active compounds read low 1 | locus YNL298W, strain CLA4, active compounds read low 1.01 | locus YNL307C, strain MCK1, active compounds read low 1.03 | locus YNL322C, strain KRE1 (second series), active compounds read low 1.01 | locus YNR049C, strain mso1, active compounds read low 1.01 | locus YNR052C, strain pop2, active compounds read low 0.992 | locus YOL012C, strain htz1 0.989 | locus YOL147C, strain pex11, active compounds read low 1 | locus YOR001W, strain rrp6, active compounds read low 1.02 | locus YOR061W, strain CKA2, active compounds read low 1 | locus YOR069W, strain VPS5, active compounds read low 1.01 | locus YOR070C, strain gyp1, active compounds read low 0.998 | locus YOR080W, strain dia2, active compounds read low 0.998 | locus YOR083W, strain WHI5, active compounds read low 1.04 | locus YOR106W, strain vam3, active compounds read low 1.03 | locus YOR136W, strain idh2, active compounds read low 1.03 | locus YOR144C, strain elg1, active compounds read low 1 | locus YOR184W, strain ser1, active compounds read low 1.05 | locus YOR231W, strain MKK1, active compounds read low 1.04 | locus YOR265W, strain rbl2, active compounds read low 1.01 | locus YOR270C, strain vph1, active compounds read low 1.02 | locus YOR290C, strain snf2, active compounds read low 1.02 | locus YOR316C, strain cot1, active compounds read low 1.01 | locus YPL051W, strain arl3, active compounds read low 0.999 | locus YPL078C, strain atp4, active compounds read low 1.01 | locus YPL106C, strain sse1, active compounds read low 0.995 | locus YPL240C, strain hsp82, active compounds read low 1 | locus YPL241C, strain CIN2, active compounds read low 0.995 | locus YPL256C, strain CLN2, active compounds read low 1.03 | locus YPR119W, strain clb2, active compounds read low 0.999 | locus YPR141C, strain kar3, active compounds read low 0.993 | locus YPR163C, strain tif3, active compounds read low 1 | locus YPR167C, strain met16, active compounds read low 1.01 | strain wtn01, active compounds read low 1.04
